{
  "source": "PubChem BioAssay",
  "data": [
    {"assay": "resazurin metabolic signal in HepG2 cells – cell-based, resazurin fluorescence, 24 h, PK04 Diversity Set, profiling panel (AID 1172); further: test concentration not given here", "settings": "HepG2 viability, higher = more signal", "values": [
      {"smiles": "CN1CCC(CCCO)=CC1c1ccc(CN2CCCC2)cc1", "note": "(stereo not drawn)", "z-score": 0.106},
      {"smiles": "C=C[C@H](C)[C@@H](O)c1ccc(O)c2ccccc12", "z-score": 0.146},
      {"smiles": "COCCOC(=O)N1C(=O)[C@@]2(c3cc(C#CC4=CCCCC4)ccc31)[C@H](C(=O)N1CCc3cc(OC)c(OC)cc3C1)[C@H]1C(=O)O[C@H](c3ccccc3)[C@H](c3ccccc3)N1[C@@H]2c1ccccc1OCCO", "z-score": -0.437},
      {"smiles": "COC(=O)C1=CC(CCCO)=CC(C2CC2)N(Cc2sc3ccccc3c2Cl)C=C1C(=O)OC", "note": "(stereo not drawn)", "z-score": -0.908},
      {"smiles": "NC(=O)NCC#Cc1ccc2c(c1)[C@]1(C(=O)N2)[C@H](C(=O)N2CCCCCCC2)[C@H]2C(=O)O[C@H](c3ccccc3)[C@H](c3ccccc3)N2[C@@H]1c1ccc(OCCO)cc1", "z-score": -0.3},
      {"smiles": "COc1ccccc1CN1C(=O)c2ccccc2[C@@H](C(=O)NCCN2CCOCC2)[C@@H]1c1ccc(CO)cc1", "z-score": 0.505},
      {"smiles": "O=c1cccc(C=Cc2ccccc2)o1", "z-score": 0.266},
      {"smiles": "C=C[C@@H](COC(C)=O)N(Cc1ccc([N+](=O)[O-])cc1)S(=O)(=O)c1ccc(Br)cc1", "z-score": 0.835},
      {"smiles": "CC(C)C(=C=CC[C@@H](O)c1ccccc1OCCO)C[C@@H](O)c1ccccn1", "z-score": -0.347},
      {"smiles": "CCCCC=C[C@@H](NC(=O)c1ccc(C(=O)OC)cc1)c1ccccc1", "z-score": 2.26},
      {"smiles": "O=c1oc(-c2ccccc2)nc2cc(Br)ccc12", "z-score": -0.284},
      {"smiles": "C=CC(COC(C)=O)NS(=O)(=O)c1ccc(Br)cc1", "note": "(stereo not drawn)", "z-score": -0.233},
      {"smiles": "CS(=O)(=O)CCOC(=O)C1=CC(CCCO)=CC(c2cccs2)N(Cc2cc3c(cc2Br)OCO3)C=C1C(=O)OCCS(C)(=O)=O", "note": "(stereo not drawn)", "z-score": 1.13}
    ]}
  ]
}
